Hits are enriched below; roughly 0.44% of the tested compounds scored in any of these assays.
EPAC2 antagonist = antagonists of human EPAC2. EPAC2 GEF exchange of Rap1B-BODIPY-GDP, fluorescence. actives 0.18% (n = 360,000). Potency, µM (titrated, usually from 114 µM), most hits filed as inhibitors. Q8WZA2; note: nearly all actives have a fitted effect of over 45% in size
USP1 inh = blocks the human USP1/UAF1 deubiquitinase complex; recombinant USP1/UAF1, Ub-Rhodamine cleavage fluorescence; Potency, µM (series often up to 57.1 µM), usual class: inhibitors; actives 0.23% (n = 390,000); note: nearly all actives have a fitted effect of over 60% in size
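USP1/UAF1 complex (1 nM) preincubated 15 min at room temperature with compound, then Ub-Rho substrate (150 nM final) added. Kinetic fluorescence at 480/540 nm over 6 reads at 60 s intervals; 50 mM HEPES pH 7.8, 0.5 mM EDTA, 0.1 mg/ml BSA, 1 mM TCEP, 0.01% Tween-20.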
EPAC1 ag = activates human EPAC1 exchange factor; O95398; EPAC1 agonist qHTS, biochemical assay; response scale: 100% = response to 6.5 mM cAMP; Potency, µM (doses to about 154 µM), usual class: activators; actives 0.073% (n = 360,000); AID 720707; note: nearly all actives have a fitted effect of over 60% in size
Target sequence (O95398 whole entry, looked up): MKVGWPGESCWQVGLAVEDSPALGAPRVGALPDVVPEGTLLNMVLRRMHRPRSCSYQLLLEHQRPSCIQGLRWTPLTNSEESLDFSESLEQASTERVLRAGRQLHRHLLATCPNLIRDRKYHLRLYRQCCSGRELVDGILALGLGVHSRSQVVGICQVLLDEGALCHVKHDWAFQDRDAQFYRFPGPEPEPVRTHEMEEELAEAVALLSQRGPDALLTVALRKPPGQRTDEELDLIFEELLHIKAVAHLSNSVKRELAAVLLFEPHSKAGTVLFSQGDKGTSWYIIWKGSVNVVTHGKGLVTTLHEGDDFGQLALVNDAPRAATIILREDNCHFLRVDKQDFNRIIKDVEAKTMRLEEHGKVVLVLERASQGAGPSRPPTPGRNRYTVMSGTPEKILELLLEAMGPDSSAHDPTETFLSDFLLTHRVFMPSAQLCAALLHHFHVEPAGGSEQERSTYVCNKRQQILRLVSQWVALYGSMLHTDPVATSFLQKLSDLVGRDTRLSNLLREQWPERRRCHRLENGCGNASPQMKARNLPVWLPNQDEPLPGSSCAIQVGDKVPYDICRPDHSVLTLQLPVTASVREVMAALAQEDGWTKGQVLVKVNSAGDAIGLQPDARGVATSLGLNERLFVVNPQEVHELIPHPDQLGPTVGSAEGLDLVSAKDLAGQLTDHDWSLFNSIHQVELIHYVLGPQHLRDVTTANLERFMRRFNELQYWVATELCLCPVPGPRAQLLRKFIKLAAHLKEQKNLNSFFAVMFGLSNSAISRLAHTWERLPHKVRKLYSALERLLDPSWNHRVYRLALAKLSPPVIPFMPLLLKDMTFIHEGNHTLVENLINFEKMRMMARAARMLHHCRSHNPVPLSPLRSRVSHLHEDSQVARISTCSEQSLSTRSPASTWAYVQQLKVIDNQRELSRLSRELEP
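Fluorescent GDP-exchange assay: 100 nM EPAC1 with 250 nM Rap1B preloaded with BODIPY-GDP and 50 uM GDP; compounds tested as concentration series, 5 min at room temperature, then read every 5 min for 30 min (ex 480/em 540 nm); normalized to 6.5 mM cAMP.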
EPAC1 antag = blocks human EPAC1 exchange factor; O95398; EPAC1 GEF assay, Rap1b-BODIPY-GDP exchange fluorescence; Potency, µM (doses to about 115 µM), usual class: inhibitors; actives 0.14% (n = 360,000); AID 720709; note: nearly all actives have a fitted effect of over 50% in size
EPAC2 agonist = agonists of human EPAC2 (RAPGEF4); Q8WZA2; EPAC2 activation, biochemical qHTS; response scale: 100% = 6.5 mM cAMP response; Potency, µM (doses to about 154 µM), most hits filed as activators; actives 0.079% (n = 360,000); AID 720711; note: nearly all actives have a fitted effect of over 50% in size
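Compounds were titrated in qHTS against a Rap1B-BODIPY-GDP (250 nM) complex with EPAC2 (100 nM) and GDP (50 uM). BODIPY-GDP release tracked at 480/540 nm over 30 min at room temperature, normalized to 6.5 mM cAMP.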
Hits are given with their value; . = inactive; ? = inconclusive; / = no result given. Calls come from the whole dose curve; as a rule, active = well fitted curve in the direction sought with a large enough effect; inconclusive = small, poorly fitted or top-dose-only effect, or another doubt; inactive = no such curve, though single readings can be large; an effect the other way counts as inactive or inconclusive.

SMILES	EPAC2 antagonist	USP1 inh	EPAC1 ag	EPAC1 antag	EPAC2 agonist
Cc1ccsc1C(=O)N1CCC1(C)C(=O)NS(=O)(=O)c1ccc(Br)cc1 (stereo not drawn)	.	/	.	.	.
CN(CC(=O)Nc1ccc(F)cc1)C(=O)CSc1ccc2c(c1)OCCO2	.	.	.	.	.
CN(C)c1ccc(/C=C2\SC(=O)N(CC(O)Cn3c4ccccc4c4ccccc43)C2=O)cc1 (stereo not drawn)	.	13µM	?	.	.
C=CCOC(=O)C1=C[C@@H](c2cn(C(C)=O)c3ccccc23)C[C@@H](OCc2ccc(CO)cc2)O1	.	.	.	.	.
CC(OC(=O)/C(C#N)=C/c1ccc(N(C)C)cc1)C(=O)N(C)c1ccccc1 (stereo not drawn)	.	?	56µM	.	63µM
COC(=O)c1ccc(COC(=O)C(CCSC)NC(=O)COc2ccccc2)cc1 (stereo not drawn)	.	.	.	.	.
O=C(CCl)N1c2ccccc2Oc2ccc3ccccc3c21	.	22.4µM	?	.	.
CCOC(=O)CC(=O)CSc1nc(-c2cccnc2)ccc1C#N	.	32µM	.	.	.
CN1C(=CC=C2C=C(I)C(=O)C(I)=C2)C(C)(C)c2ccccc21	.	.	.	.	.
COC(=O)c1sc(N2C(=O)C(=O)/C(=C(/O)c3ccccc3)C2c2ccco2)nc1C (stereo not drawn)	.	.	.	.	.
CN1CCc2c(sc3c2C(=O)NC(c2ccc(OC(=O)c4ccc(C(C)(C)C)cc4)cc2)N3)C1 (stereo not drawn)	/	31.6µM	/	/	/
COc1ccc(C2=CC3=C(Br)C(=O)C(C)(O)C(=O)C3=CO2)cc1 (stereo not drawn)	?	35µM	.	.	.
COc1ccc(S(=O)(=O)N2CCOC23CCN(S(=O)(=O)c2cccs2)CC3)cc1	.	.	56µM	.	.
CCCCn1c(NC(=O)CC)c(C#N)c2nc3ccccc3nc21	.	.	.	.	.
CC(=O)[C@@]1(O)Cc2c(O)c3c(c(O)c2[C@H](O[C@H]2C[C@H](N)[C@H](O)[C@H](C)O2)C1)C(=O)c1ccccc1C3=O	.	/	28.2µM	.	?
Cc1cccc(C(=O)N2c3ncnn3C3(CCCCC3)[C@@H]3CCCC[C@@H]32)c1	/	.	/	/	/
CC(=O)N1CCc2cc(S(=O)(=O)NC(CC(C)C)C(=O)NCCc3ccc(C)cc3)ccc21 (stereo not drawn)	/	.	/	/	/
O=C1NC(=Nc2ccccc2Cl)S/C1=C\c1cc([N+](=O)[O-])ccc1O	18µM	?	.	79µM	.
COc1cccc2c1C(=O)c1c(O)c3c(c(O)c1C2=O)CC(O)(C(C)=O)CC3OC1CC(N(C)C)C(O)C(C)O1 (stereo not drawn)	.	?	89.1µM	.	.
COc1ccc(C2N(c3ccc(Cl)cc3)N=C(C(C)=O)N(C)N2C(C)=O)cc1 (stereo not drawn)	20µM	.	.	.	.
CN1CCc2c(sc3c2C(=O)NC(c2ccc(OC(=O)c4ccccc4)cc2)N3)C1 (stereo not drawn)	/	.	/	/	/
CCc1ccc(S(=O)(=O)/N=C2\C=C(Nc3ccc(C(=O)O)cc3)C(=O)c3ccccc32)cc1	.	18µM	.	.	.
O=C(Nc1ccc(C(F)(F)F)cc1)C(Cc1ccccc1)n1cccc1 (stereo not drawn)	/	.	/	/	/
Cc1cc(OCC(O)CN2CCN(c3ccccn3)CC2)cc(C)c1Cl (stereo not drawn)	.	.	.	.	.
CCOc1ccc(S(=O)(=O)Nc2cc(SCC(=O)O)c(O)c3ccccc23)cc1	.	25µM	.	89µM	.
SMILES	EPAC2 antagonist	USP1 inh	EPAC1 ag	EPAC1 antag	EPAC2 agonist
CC(C)c1ccc(S(=O)(=O)/N=C2/C=C(Sc3ncn[nH]3)C(=O)c3ccccc32)cc1	89.1µM	1.78µM	.	56.2µM	.
CCOC(=O)c1cc2n(c1/N=C/N(C)C)-c1ccccc1C2=O	.	25µM	100µM	.	100µM
O=C1C(Cl)=C(Nc2ccc3cn[nH]c3c2)C(=O)c2ccccc21	.	15.8µM	.	.	.
COc1cc(C(c2c(C(=O)O)[nH]c3ccccc23)c2c(C(=O)O)[nH]c3ccccc23)ccc1OCc1ccccc1	.	?	.	40µM	.
Cc1ccc(SCC(=O)OCC(=O)N(C)CC(=O)Nc2ccc(F)cc2)cc1C	.	.	126µM	.	.
CCCCn1c(NS(=O)(=O)c2ccc(C)cc2)c(S(=O)(=O)c2ccccc2)c2nc3ccccc3nc21	.	28.2µM	.	?	.
O=C(c1ccco1)[C@@H]1[C@@H]2C(=O)N(c3ccc(Br)cc3)C(=O)[C@@H]2C2c3ccccc3C=CN21 (stereo partly drawn)	.	16µM	.	.	.
COc1ccc(S(=O)(=O)Nc2ccc(-n3cccc3)cc2)cc1	.	.	.	.	.
COc1ccc2cc(CCC(C)=O)ccc2c1	28µM	?	.	.	.
CCCCNC1=CC(=O)C(NCCCC)=CC1=O	.	.	.	.	.
Cn1c(-c2sccc2OCc2ccc(Cl)cc2Cl)n[nH]c1=S	.	.	.	89µM	.
CCN1CCc2c(sc(NC(=O)c3ccc(S(=O)(=O)N(C)c4ccccc4)cc3)c2C(=O)NC)C1	.	?	.	.	100µM
COc1cccc(N=C2NC(=O)/C(=C/c3cc([N+](=O)[O-])ccc3O)S2)c1	?	.	.	.	.
CCC(=O)NC(c1cccs1)c1cc(Cl)c2ccccc2c1O (stereo not drawn)	79µM	/	.	.	.
O=C(O)CSc1cc(NS(=O)(=O)c2cccc([N+](=O)[O-])c2)c2ccccc2c1O	?	18µM	.	?	112µM
Cc1ccc(Nc2c([N+](=O)[O-])ccc3nonc23)c(C)c1	.	.	.	.	.
O=C(NCc1ccc(OC(F)(F)F)cc1)c1cccc2c1C(=O)c1ccc(N3CCC(Cc4ccccc4)CC3)cc1S2(=O)=O	.	.	.	.	.
COc1cccc(N2C(C(C)=O)=NN(c3ccccc3)C2c2ccc(N3CCOCC3)cc2)c1 (stereo not drawn)	.	.	.	.	.
CC1(C)CC2CC(C)(CN2C(=O)COC(=O)c2cccc([N+](=O)[O-])c2)C1 (stereo not drawn)	.	.	.	.	.
O=C1C=C(Nc2cccc3cccnc23)c2ccccc2C1=O	.	18µM	.	?	.
O=[N+]([O-])c1ccc(COc2cccc(CNc3ccc(F)cc3)c2)cc1	.	.	.	.	.
CN1CCc2c(sc3c2C(=O)NC(c2ccccn2)N3)C1 (stereo not drawn)	.	31.6µM	.	.	.
C=CC[C@H](CC(=O)NCCO)C(=O)N[C@H](COC(=O)[C@H](CC=C)CC(=O)OC(C)(C)C)c1ccccc1	.	?	.	.	.
Cc1ccnc(NC(=O)CNC(=O)c2ccc(Br)o2)c1	.	.	.	.	.

Bioassay records: PubChem BioAssay, National Center for Advancing Translational Sciences (NCATS)
